From PubChem BioAssay (NCI) come the findings set out here.

The panel holds about 83,000 compounds, 20% with a hit somewhere; the sample as a whole holds those more often.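 Activity criterion: percent growth below 10, measured after cells in 96-well plates were exposed to a single compound concentration for 48 hours.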 Unmarked numbers belong to inactive results. Active and inactive are the calls of the source.

This test has as its system MDA-MB-468 breast. Description: NCI-60 one-dose screen, 48 h (100 = growth as untreated, 0 = no growth, -100 = all killed). The following applies: 10 µM unless noted.
Consider `C=C1c2c(Cl)ccc(O)c2C(O)=C2C(=O)[C@]3(O)C(O)=C(C(N)=O)C(=O)[C@@H](N(C)C)[C@@H]3[C@@H](O)[C@H]12`, for which the growth was -4.52% (active).
On to `Ic1ccc(SSc2ccc(I)cc2)cc1`, for which the growth was 108%.
Regarding `CC(=O)NCCSC(=O)C(=O)SCCNC(C)=O`, the growth is 103%.
To `O=C(O)c1ccc(N=CC(=O)c2ccc(-c3ccccc3)cc2)cc1` belongs 83.5%; to `O=C(/C=C/c1ccc(B(O)O)cc1)/C=C/c1ccc(B(O)O)cc1`, 1.24% (active); to `CCC(C)(c1cc(C(C)(C)C)c(O)c(C(C)(C)C)c1)c1cc(C(C)(C)C)c(O)c(C(C)(C)C)c1`, 112%.
For the molecule `CCOC(=O)c1cc(C#N)n2ccc3ccccc3c12`, the growth is 98.4%.
`Cc1ccc(-c2ccc(Nc3ccccc3)nn2)cc1S(N)(=O)=O`: the growth was 64%.
In the case of `CCOC(=O)c1ccc(N/C=C/C(=O)c2ccccc2)cc1`, the growth was 98.9%.
Under `O=C(/C=C/c1ccccc1)c1cccc(OCCCOc2cccc(C(=O)/C=C/c3ccccc3)c2)c1` stands 93.9%; under `COc1cc2ncnc(Nc3ccc(O)cc3)c2cc1OC`, 17.6%; under `COc1cc(OC)c(C(=O)C(CN(C)C)CN(C)C)cc1OC`, -73.3% (active).
To `COc1ccc(/C=N/NC(=O)CSc2nc(-c3cnccn3)cc(-c3cccs3)c2C#N)cc1OC` belongs 65.3%; to `CCn1cc(C(=O)N/N=C/c2ccc(Br)cc2)c(=O)c2cc(F)c(N3CCNC(C)C3)c(F)c21` (configuration not stated), 82.5%; to `CN(C)c1ccc(/C=N/Nc2nnc3n2N=C(c2ccc(Cl)cc2)CS3)cc1`, 104%.
As for `CCN1C(=S)N(c2ccccc2)C2C1NN=c1s/c(=C3\C(=O)N(C(C)C)c4ccccc43)c(=O)n12` (configuration not stated), the growth is 94.5%.
As to `O=[N+]([O-])c1ccc2ncccc2c1Cl`, the growth was -2.71% (active).
As to `O=C(CSc1nc(-c2ccccc2)cc(=O)[nH]1)Nc1nc(-c2ccccc2)cs1`, the growth was 96.6%.
Take `CC1Cc2c(Cl)ncnc2N(C)c2ccc(Cl)cc21` (configuration not stated): the growth is -35.8% (active).
For `O=C(Cc1ccc(F)c(Cl)c1)Nc1cc(C2(C(F)(F)F)CC2)nn1CC1CCCCC1`, the growth is -13.1% (active).
With `C=C(C)[C@@H]1CC[C@]2(C(=O)O)CC[C@]3(C)[C@H](CC[C@@H]4[C@@]5(C)C/C(=C/c6ccccn6)C(=O)C(C)(C)[C@@H]5CC[C@]43C)[C@@H]12`, the growth was 9.64% (active).
Turning to `C=C1c2nc3ccccc3n2C=C(c2ccc(Cl)cc2)N1Cc1ccccc1`, the growth was 59.1%.
For `O=C(CCN1CCCCC1)c1ccc2ccccc2c1`, the growth is 92.1%.
Turning to `CCOC(=O)c1c(N)sc2cc(O)ccc12`, the growth is 131%.
For the molecule `COc1ccc(-c2csc3c2-n2cccc2C3=O)cc1O`, the growth was -5.84% (active).
Regarding `Cc1cc(C(=O)Nc2sc3c(c2C(N)=O)CCC(=O)C3)ccc1OCCN1CCCCC1`, the growth was 112%.
In the case of `Nc1ccc2cc(Br)c3ccccc3c2c1`, the growth is 4.15% (active).
